Assay [1] in a line: Quantitative high throughput screen for delayed death inhibitors of the malarial parasite plastid, 96 hour incubation (AID 488745). Further: nearly all actives have a fitted effect of over 70% in size. Further: potency means the concentration at half of the fitted maximal effect. In outline:
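Luciferase-expressing P. falciparum, infected RBCs 2% Hct/0.1% parasitemia (final); 96 h cpd exposure, 37 C, 5% CO2; RPMI 1640 + 0.5% Albumax, bicarbonate, gentamycin. Readout: luminescence loss = growth inhibition.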

A short description of assay [2]: Quantitative high throughput screen for delayed death inhibitors of the malarial parasite plastid, 48 hour incubation (AID 488752). Further: nearly all actives have a fitted effect of over 65% in size. Further: potency means the concentration at half of the fitted maximal effect. The gist of the method:
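Luciferase-expressing P. falciparum in RBCs, 2% Hct, 0.1% parasitemia final; RPMI 1640 + 0.5% Albumax; 48 h, 37 C, 5% CO2; luminescence readout, signal drop = growth inhibition.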

Assay [3] concerns the target Thioredoxin reductase 1, cytoplasmic (Rattus norvegicus) (UniProt O89049). Put plainly: qHTS Assay for Substrates of Mammalian Selenoprotein Thioredoxin Reductase 1 (TrxR1) (AID 488772).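 Further: series mostly up to about 57 µM; a drop in NADPH fluorescence below the no-compound background marks a TrxR1 substrate.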 In outline:
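In this dual-purpose format, potential substrates are identified from the first fluorescence read after selenite addition, not from the 8-minute delta. Rat enzyme is preincubated with NADPH and then with compound at ~22 deg C.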
Background: In qHTS, concentration-response curves come from the screen itself.

In assay [4] the target is Flap endonuclease 1 (Homo sapiens) (UniProt P39748). Nature of the assay: qHTS Validation Assay for the Inhibitors of Human Flap endonuclease 1 (FEN1) (AID 488816). The gist of the method: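 qHTS format: compounds and 10 nM FEN1 incubated 15 min at room temperature before adding 50 nM substrate. Cleavage followed by reads at 0 and 15 min; normalized data fitted to a four-parameter Hill curve.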

In assay [5] the target is M-phase phosphoprotein 8 (Homo sapiens) (UniProt Q99549). Put plainly: qHTS Validation Assay for Inhibitors for MPP8 Chromodomain Interactions with Methylated Histone Tails (AID 488949). Further: nearly all actives have a fitted effect of over 55% in size. Further: potency means the concentration at half of the fitted maximal effect. In outline: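 AlphaScreen read-out: streptavidin donor and nickel chelate acceptor beads (final 10 ug/mL), 30 min in the dark at RT. Complex of 50 nM MPP8 and 50 nM b-H3(1-18)K9me3 peptide had been exposed to compounds for 30 min beforehand.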

Assay [6] concerns the target Methanococcus maripaludis chaperonin (MmCpn) (UniProt Q6LX38). Nature of the assay: High-Throughput Screening for Modulators of Cytosolic Chaperonin Activity: MmCpn Primary Screen (AID 488978).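 Further: 50 nM MmCpn enzyme hydrolysing 30 µM ATP at 37 °C.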 In outline:
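ADP formation read by HTRF Transcreener, 665/590 nm emission after 320 nm excitation. Enzyme: archaeal chaperonin at 50 nM final; substrate ATP 30 uM final; 10 min, 37C, after 5 min compound preincubation at RT.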

The target in assay [7] is Transient receptor potential cation channel subfamily V member 1 (Homo sapiens) (UniProt Q8NER1). Put plainly: HTS Assay for Compounds that Act as Enhancers of the Vanilloid Receptor 1 (AID 488979). In outline: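 Calcium influx kinetics via Fluo-8 (480/520 nm) in TRPV1-expressing cells, 2000/well cultured overnight at 35.5C. Compound-alone read 3 min (agonist phase), followed by EC20 capsaicin challenge for 2 min (enhancer phase).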

Assay [8] concerns the target Thioredoxin reductase 1, cytoplasmic (Rattus norvegicus) (UniProt O89049). Nature of the assay: qHTS Assay for Inhibitors of Mammalian Selenoprotein Thioredoxin Reductase 1 (TrxR1) (AID 488773). Further: nearly all actives have a fitted effect of over 40% in size. Further: potency means the concentration at half of the fitted maximal effect. Particulars: Potency: inhibition. The gist of the method: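 Inhibition is scored from the loss of NADPH fluorescence between first and last reads of an 8-min kinetic run. Selenite (400 uM) was the substrate, added after 15 min compound preincubation at room temperature.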

In assay [9] the target is Chromobox protein homolog 1 (Homo sapiens) (UniProt P83916). Put plainly: qHTS Validation Assay for Inhibitors of HP1-beta Chromodomain Interactions with Methylated Histone Tails (AID 488953). Further: nearly all actives have a fitted effect of over 50% in size. Further: potency means the concentration at half of the fitted maximal effect. The gist of the method:
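AlphaScreen proximity readout: streptavidin donor and Ni-chelate acceptor beads, 10 ug/mL final, 30 min dark, RT. Complex of 50 nM HP1-beta and 50 nM b-H3(1-18)K9me3 formed 30 min, then compound-treated 30 min; PBS pH 7.4/0.01% Tween-20.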

Assay [10] has as its target Thyrotropin receptor (Homo sapiens) (UniProt P16473). Put plainly: qHTS Assay for Antagonists of the Thyroid Stimulating Hormone Receptor (AID 488980). Further: series mostly up to about 58 µM. The gist of the method:
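TSHR-HEK293 cells; 70 uM RO 20-1724 PDE inhibitor; compound + EC80 TSH (4 nM final); anti-cAMP cryptate antibody/cAMP-d2 in lysis buffer, 30 min RT; HTRF 665/620 nm read.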

Inconclusive results are not listed. Where a structure was tested more than once in an assay, its records may differ in their call. Calls of active or inactive are those of the source. The call rests on the fitted dose curve; in most records, active means well fitted curve in the direction sought with a large enough effect; inconclusive means small, poorly fitted or top-dose-only effect, or another doubt; inactive means no such curve, though single readings can be large; an effect the other way counts as inactive or inconclusive.

Chain of Thioredoxin reductase 1, cytoplasmic (Rattus norvegicus) (O89049 whole entry, looked up): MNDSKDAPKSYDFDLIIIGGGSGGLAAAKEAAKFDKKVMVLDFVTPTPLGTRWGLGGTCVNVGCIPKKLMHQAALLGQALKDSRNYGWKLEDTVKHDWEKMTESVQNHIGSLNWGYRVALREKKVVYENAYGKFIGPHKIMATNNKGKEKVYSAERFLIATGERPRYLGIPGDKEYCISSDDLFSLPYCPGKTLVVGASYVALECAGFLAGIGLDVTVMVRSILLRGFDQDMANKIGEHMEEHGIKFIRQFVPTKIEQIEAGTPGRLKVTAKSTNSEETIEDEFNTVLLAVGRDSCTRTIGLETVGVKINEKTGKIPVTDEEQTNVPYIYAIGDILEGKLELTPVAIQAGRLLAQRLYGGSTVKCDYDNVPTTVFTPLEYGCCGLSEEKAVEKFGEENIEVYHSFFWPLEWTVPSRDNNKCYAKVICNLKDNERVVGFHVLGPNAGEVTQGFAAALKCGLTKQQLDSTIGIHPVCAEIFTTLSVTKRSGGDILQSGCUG
Chain of Flap endonuclease 1 (Homo sapiens) (P39748 whole entry, looked up): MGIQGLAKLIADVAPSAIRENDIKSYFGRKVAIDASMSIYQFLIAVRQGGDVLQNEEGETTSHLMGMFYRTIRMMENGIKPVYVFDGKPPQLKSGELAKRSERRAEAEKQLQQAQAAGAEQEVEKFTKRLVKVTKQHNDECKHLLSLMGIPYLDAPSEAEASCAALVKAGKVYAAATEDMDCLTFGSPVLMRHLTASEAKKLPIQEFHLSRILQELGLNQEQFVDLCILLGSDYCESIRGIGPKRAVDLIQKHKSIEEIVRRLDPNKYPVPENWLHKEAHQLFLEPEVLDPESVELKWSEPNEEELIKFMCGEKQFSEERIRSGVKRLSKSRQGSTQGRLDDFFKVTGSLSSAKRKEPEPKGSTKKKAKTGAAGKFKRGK
Chain of Transient receptor potential cation channel subfamily V member 1 (Homo sapiens) (Q8NER1 whole entry, looked up): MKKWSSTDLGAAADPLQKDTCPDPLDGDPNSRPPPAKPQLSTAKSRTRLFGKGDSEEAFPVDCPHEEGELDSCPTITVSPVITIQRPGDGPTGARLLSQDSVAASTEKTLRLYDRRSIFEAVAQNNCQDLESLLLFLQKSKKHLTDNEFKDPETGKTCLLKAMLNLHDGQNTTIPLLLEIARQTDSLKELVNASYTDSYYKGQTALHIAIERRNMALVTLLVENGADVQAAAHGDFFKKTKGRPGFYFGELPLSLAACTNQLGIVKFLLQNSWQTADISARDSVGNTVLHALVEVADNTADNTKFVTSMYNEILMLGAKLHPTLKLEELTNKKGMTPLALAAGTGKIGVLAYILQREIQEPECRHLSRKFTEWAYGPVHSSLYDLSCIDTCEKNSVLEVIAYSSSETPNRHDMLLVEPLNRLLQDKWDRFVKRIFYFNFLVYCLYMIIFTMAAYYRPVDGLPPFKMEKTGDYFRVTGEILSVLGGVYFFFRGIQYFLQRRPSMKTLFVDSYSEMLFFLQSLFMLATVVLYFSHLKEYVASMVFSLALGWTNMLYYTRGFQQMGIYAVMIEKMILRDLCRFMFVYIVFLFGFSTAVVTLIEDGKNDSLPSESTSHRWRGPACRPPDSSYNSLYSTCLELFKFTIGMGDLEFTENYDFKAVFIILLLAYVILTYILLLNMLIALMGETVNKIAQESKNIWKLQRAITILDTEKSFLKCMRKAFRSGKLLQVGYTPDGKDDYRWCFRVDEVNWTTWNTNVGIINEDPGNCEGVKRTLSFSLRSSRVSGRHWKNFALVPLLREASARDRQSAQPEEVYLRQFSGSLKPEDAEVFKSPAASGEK
Chain of Chromobox protein homolog 1 (Homo sapiens) (P83916 whole entry, looked up): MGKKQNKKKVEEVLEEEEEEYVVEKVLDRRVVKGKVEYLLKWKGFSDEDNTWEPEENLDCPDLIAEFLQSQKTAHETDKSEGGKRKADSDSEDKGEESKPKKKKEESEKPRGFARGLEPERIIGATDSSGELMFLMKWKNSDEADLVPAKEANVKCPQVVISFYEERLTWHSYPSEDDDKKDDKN
Chain of M-phase phosphoprotein 8 (Homo sapiens) (Q99549 whole entry, looked up): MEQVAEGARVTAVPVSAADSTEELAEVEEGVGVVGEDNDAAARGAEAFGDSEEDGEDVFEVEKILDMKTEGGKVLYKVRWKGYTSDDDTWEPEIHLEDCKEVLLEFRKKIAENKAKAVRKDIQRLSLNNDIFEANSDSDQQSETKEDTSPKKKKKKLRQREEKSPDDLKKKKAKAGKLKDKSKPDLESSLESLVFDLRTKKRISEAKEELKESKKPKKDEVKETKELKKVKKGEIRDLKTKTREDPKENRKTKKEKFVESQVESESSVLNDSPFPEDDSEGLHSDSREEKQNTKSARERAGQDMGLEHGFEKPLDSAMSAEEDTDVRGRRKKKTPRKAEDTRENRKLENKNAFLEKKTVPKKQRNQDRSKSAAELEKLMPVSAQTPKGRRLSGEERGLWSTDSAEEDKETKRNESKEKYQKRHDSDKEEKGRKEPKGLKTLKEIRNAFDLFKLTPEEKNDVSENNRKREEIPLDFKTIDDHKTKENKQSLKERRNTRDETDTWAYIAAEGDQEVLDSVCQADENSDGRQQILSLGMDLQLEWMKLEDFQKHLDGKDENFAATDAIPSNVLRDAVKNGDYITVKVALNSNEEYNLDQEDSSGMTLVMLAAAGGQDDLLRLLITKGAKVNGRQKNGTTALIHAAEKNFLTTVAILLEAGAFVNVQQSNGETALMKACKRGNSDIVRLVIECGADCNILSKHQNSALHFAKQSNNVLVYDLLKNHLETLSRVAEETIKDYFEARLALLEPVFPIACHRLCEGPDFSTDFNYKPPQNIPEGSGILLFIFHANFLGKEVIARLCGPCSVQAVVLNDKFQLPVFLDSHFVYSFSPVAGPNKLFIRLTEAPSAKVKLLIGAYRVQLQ
Chain of Methanococcus maripaludis chaperonin (MmCpn) (Q6LX38 1-543): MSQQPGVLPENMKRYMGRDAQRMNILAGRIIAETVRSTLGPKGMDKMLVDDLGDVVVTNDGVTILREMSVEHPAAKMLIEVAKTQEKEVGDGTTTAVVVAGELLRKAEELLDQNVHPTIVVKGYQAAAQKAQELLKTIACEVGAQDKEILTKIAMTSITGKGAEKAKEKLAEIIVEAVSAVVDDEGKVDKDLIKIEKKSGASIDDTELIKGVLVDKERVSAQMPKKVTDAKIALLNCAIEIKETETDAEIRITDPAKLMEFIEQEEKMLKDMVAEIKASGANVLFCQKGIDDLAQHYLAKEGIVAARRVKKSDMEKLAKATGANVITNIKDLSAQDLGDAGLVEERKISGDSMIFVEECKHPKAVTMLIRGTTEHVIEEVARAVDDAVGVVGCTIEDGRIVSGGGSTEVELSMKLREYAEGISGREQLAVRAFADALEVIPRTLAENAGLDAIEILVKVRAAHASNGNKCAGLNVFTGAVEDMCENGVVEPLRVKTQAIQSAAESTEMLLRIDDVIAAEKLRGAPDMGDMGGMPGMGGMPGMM
Chain of Thyrotropin receptor (Homo sapiens) (P16473 whole entry, looked up): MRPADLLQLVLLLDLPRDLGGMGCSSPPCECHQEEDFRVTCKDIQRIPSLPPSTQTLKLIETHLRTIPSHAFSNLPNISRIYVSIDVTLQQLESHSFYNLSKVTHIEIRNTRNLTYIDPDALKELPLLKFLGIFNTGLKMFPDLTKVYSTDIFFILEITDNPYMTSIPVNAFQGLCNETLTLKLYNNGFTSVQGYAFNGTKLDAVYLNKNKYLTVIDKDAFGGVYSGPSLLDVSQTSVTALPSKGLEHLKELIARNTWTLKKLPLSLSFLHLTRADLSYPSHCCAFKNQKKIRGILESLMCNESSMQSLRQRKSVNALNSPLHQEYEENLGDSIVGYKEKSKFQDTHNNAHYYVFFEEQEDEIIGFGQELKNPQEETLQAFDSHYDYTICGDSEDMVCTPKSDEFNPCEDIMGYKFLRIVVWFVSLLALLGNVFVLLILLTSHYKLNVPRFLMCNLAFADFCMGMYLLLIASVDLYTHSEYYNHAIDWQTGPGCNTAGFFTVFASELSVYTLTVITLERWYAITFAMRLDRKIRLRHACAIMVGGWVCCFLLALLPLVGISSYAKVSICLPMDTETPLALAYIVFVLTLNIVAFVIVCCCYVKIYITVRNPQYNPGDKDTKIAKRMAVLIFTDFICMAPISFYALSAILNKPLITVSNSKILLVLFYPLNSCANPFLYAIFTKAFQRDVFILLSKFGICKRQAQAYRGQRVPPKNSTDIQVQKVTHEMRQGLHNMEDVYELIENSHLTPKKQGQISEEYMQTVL

`C[C@]12CCC(=O)C=C1CC[C@@H]1[C@@H]2C(=O)C[C@@]2(C)[C@H]1CC[C@]2(O)C(=O)CO`: the Potency entry in assay [1], in assay [2], in assay [4] and in assay [5] was “inactive” in each case. For the same molecule, the call in assay [3], in assay [6] and in assay [7] was inactive.

On to `O=C(CCNNC(=O)c1ccncc1)NCc1ccccc1`, for which the Potency result in assay [1], in [2], in [8], in [4], in assay [5] and in assay [9] was “inactive” in each case. Besides, the molecule was classed as inactive in assay [3], in [6] and in assay [7].

For `O=C(CCCN1CCC(O)(c2cccc(C(F)(F)F)c2)CC1)c1ccc(F)cc1`, the Potency was 9.28 µM (active) in assay [1] and 13.1 µM (active) in assay [2]. Moreover, the molecule was called inactive in [3], in assay [6], in [7] and in assay [10]. For the same molecule, the Potency result in assay [8], in assay [5] and in assay [9] was “inactive” throughout.

For `CO[C@@]1(NC(=O)CSCC#N)C(=O)N2C(C(=O)O)=C(CSc3nnnn3C)CS[C@@H]21`, the Potency result in assay [1], in assay [2], in assay [4] and in [5] was “inactive” each time. The result in assay [3], in assay [6] and in [7] was inactive. For the same molecule, the Potency in assay [8] was 21.2 µM (active).

As for `Nc1ncn([C@@H]2O[C@H](CO)[C@@H](O)[C@H]2O)c(=O)n1`, the Potency result in assay [1], in assay [2], in assay [8], in assay [4], in [5] and in assay [9] was “inactive” throughout. For the same molecule, the result in assay [3], in assay [6], in [7] and in assay [10] was inactive.

In the case of `NC(Cc1ccc(Cl)cc1)C(=O)O` (centres undefined), the Potency result in [1], in assay [2], in [8], in [4] and in assay [5] was “inactive” throughout. Moreover, the call in assay [3], in assay [6], in assay [7] and in [10] was inactive.

Take `NC(=O)c1ncn([C@@H]2O[C@H](CO)[C@@H](O)[C@H]2O)c1O`: the Potency result in assay [1], in assay [2], in [8], in assay [4], in [5] and in assay [9] was “inactive” in each case. Also, the molecule was classed as inactive in [3], in assay [6] and in [7].

`OCCN1CCN(CC/C=C2/c3ccccc3Sc3ccc(C(F)(F)F)cc32)CC1`: the Potency in assay [1] was 6.57 µM (active); in [2], 8.28 µM (active); in [5] it was 25.1 µM (active); in [9], 35.5 µM (active). Also, the call in [3], in [6] and in assay [10] was inactive. In addition, the Potency entry in [8] and in assay [4] was “inactive” each time.

`CCCCNC(=O)NS(=O)(=O)c1ccc(C)cc1`: the Potency result in assay [1], in [2], in assay [8], in assay [4], in assay [5] and in [9] was “inactive” throughout. The call in [3], in assay [6] and in assay [7] was inactive.

In the case of `C[N+](C)(C)CCOC(=O)CCC(=O)OCC[N+](C)(C)C`, the Potency result in assay [1], in [2], in [8], in [4], in assay [5] and in [9] was “inactive” each time. Besides, the call in assay [3], in assay [6], in [7] and in assay [10] was inactive.

Regarding `CCN(CC)CC(=O)Nc1c(C)cccc1C`, the Potency entry in assay [1], in assay [2], in assay [8], in assay [4] and in assay [9] was “inactive” in each case. In addition, the molecule was called inactive in assay [3], in [6], in assay [7] and in assay [10].

For the molecule `CCN1CCC[C@H]1CNC(=O)c1c(O)c(Cl)cc(Cl)c1OC`, the Potency result in assay [1], in [2], in assay [8], in assay [4], in assay [5] and in assay [9] was “inactive” in each case. For the same molecule, the call in assay [3], in assay [6] and in assay [7] was inactive.

`CN(C)CC/C=C1\c2ccccc2COc2ccccc21`: the Potency entry in [1], in assay [2], in assay [8], in assay [4], in assay [5] and in assay [9] was “inactive” in each case. The result in assay [3], in assay [6] and in assay [10] was inactive.

Take `COc1cc(C(=O)OCCCN2CCCN(CCCOC(=O)c3cc(OC)c(OC)c(OC)c3)CC2)cc(OC)c1OC`: the Potency in assay [1] was 6.57 µM (active); in assay [2] it was 13.1 µM (active). Besides, the molecule was classed as inactive in assay [3], in [6], in [7] and in assay [10]. Moreover, the Potency result in assay [8], in assay [4] and in assay [5] was “inactive” each time.

Turning to `CNCCC(Oc1ccccc1OC)c1ccccc1` (centres undefined), the Potency result in [1], in [2], in assay [8], in assay [4], in assay [5] and in assay [9] was “inactive” each time. Moreover, the call in [3], in [6] and in assay [7] was inactive.

In the case of `CN/C(=C\[N+](=O)[O-])NCCSCc1ccc(CN(C)C)o1`, the Potency entry in [1], in assay [2] and in [8] was “inactive” throughout. The molecule was classed as inactive in assay [3], in assay [6] and in assay [7].

As for `Cc1nc2ccccn2c(=O)c1CCN1CCC(C(=O)c2ccc(F)cc2)CC1`, the Potency result in assay [1], in [2], in [8], in [4], in [5] and in [9] was “inactive” throughout. Also, the result in [6] and in assay [7] was inactive.

With `COc1ccc(CN(CCN(C)C)c2ccccn2)cc1`, the Potency entry in [1], in [2], in assay [8], in [4], in assay [5] and in assay [9] was “inactive” each time. The outcome in assay [6] and in assay [7] was inactive.

For the molecule `Cc1nc2c([nH]1)c(=O)n(C)c(=O)n2Cc1ccco1`, the Potency result in assay [1], in assay [2], in assay [8], in assay [4], in assay [5] and in [9] was “inactive” throughout. The molecule was called inactive in assay [3], in assay [6] and in assay [7].

With `Nc1c2c(nc3ccccc13)CCCC2O` (centres undefined), the Potency entry in [1], in assay [2], in assay [8], in assay [4], in assay [5] and in [9] was “inactive” in each case. The molecule was called inactive in assay [3], in assay [6] and in assay [7].

For the molecule `COc1cc2c(cc1OC)-c1cc(=Nc3c(C)cc(C)cc3C)n(C)c(=O)n1CC2`, the Potency is 3.7 µM (active) in assay [1]; 2.62 µM (active) in assay [2]; 39.8 µM (active) and inactive in [5]; 35.5 µM (active) in assay [9]. Moreover, the outcome in [3], in assay [6], in [7] and in [10] was inactive. In addition, the Potency result in assay [8] and in [4] was “inactive” each time.

In the case of `CSc1ccc(C(=O)c2[nH]c(=O)[nH]c2C)cc1`, the Potency result in assay [1], in assay [2], in assay [8], in assay [4], in [5] and in assay [9] was “inactive” in each case. For the same molecule, the result in [3], in [6], in assay [7] and in assay [10] was inactive.

These data come from PubChem BioAssay (NCATS).
